The structures appear in SMILES notation. The whole screen tested about 370,000 compounds, of which about 3,100 (0.84%) were called active. Only a selection was taken, and actives are over-represented in it overall. A number with no mark means an inactive call. Cut-off read from the data, not from the text of the source: active = inhibition above about 9.5%; inactive = the rest.

One may read the inhibition as the drop in the measured response relative to a control, in per cent.

For this assay, the target named is 1-phosphatidylinositol 4,5-bisphosphate phosphodiesterase gamma-1 (Homo sapiens) (UniProt P19174). The assay is described as follows: blockers of human PLCG1 activity – biochemical, fluorescence, purified enzyme, primary screen (AID 720700). The settings on record: purified PLC-gamma1, fluorogenic substrate, at 12.2 µM, hits give high values.
Sequence of 1-phosphatidylinositol 4,5-bisphosphate phosphodiesterase gamma-1 (Homo sapiens) (P19174 whole entry, looked up): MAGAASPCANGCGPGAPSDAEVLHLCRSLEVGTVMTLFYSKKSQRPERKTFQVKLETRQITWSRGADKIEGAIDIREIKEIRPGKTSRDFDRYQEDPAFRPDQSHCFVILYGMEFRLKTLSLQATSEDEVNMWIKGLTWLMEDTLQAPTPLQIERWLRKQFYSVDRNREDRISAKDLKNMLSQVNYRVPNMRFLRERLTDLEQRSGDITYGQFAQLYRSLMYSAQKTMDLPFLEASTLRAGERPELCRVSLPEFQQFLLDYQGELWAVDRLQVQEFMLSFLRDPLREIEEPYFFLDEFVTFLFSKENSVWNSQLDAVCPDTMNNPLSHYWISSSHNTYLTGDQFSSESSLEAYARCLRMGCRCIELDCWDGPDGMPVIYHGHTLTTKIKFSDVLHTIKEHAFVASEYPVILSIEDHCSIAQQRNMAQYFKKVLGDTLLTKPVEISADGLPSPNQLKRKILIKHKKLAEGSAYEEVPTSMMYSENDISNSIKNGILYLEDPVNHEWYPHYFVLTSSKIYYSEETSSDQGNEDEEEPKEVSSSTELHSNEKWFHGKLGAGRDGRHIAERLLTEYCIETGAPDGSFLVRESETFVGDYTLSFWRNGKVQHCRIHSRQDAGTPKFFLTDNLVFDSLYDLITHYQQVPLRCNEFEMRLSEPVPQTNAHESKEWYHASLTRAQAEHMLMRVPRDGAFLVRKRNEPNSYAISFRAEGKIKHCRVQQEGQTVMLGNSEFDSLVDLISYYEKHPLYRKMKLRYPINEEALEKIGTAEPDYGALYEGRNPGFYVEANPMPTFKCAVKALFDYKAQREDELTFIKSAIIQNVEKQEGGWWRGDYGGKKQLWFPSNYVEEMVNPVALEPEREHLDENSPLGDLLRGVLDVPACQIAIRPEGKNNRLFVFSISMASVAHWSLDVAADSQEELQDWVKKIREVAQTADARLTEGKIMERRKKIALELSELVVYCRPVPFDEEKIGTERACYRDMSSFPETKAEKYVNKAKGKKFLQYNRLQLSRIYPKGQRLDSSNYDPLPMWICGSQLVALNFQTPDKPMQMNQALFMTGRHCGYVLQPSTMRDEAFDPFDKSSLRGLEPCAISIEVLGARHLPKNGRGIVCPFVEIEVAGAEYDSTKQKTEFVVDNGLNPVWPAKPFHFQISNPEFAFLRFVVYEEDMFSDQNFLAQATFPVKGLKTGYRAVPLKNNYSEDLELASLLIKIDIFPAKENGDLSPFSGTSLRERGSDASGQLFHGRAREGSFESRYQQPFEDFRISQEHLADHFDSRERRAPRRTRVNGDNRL
As for `C=CCN(c1ccc(C(N)=O)cc1)S(C)(=O)=O`, the inhibition was 2.1%.

Consider `Cc1ccccc1NC(=O)COC(=O)c1ccc(Sc2ncn[nH]2)c([N+](=O)[O-])c1`, for which the inhibition is -0.83%.

`COc1ccc(C(C)=O)cc1COC(=O)Cn1cnc2ccccc2c1=O`: the inhibition is 5.51%.

As for `C/C(CC(C)C)=N\Oc1nc(C)cc(C)n1`, the inhibition was 9.91% (active).

Turning to `CC1(C)Cc2nc3sc4c(SCC(=O)NC(c5ccccc5)c5ccccc5)ncnc4c3cc2CO1`, the inhibition is -1.56%.

On to `Cc1ccc(-c2csc(N(Cc3ccco3)C(=O)c3cccs3)n2)cc1`, for which the inhibition is 0.51%.

With `Cc1ccccc1CN1CCCCC(NC(=O)Nc2ccccc2F)C1=O` (stereo not given), the inhibition is 4.92%.

With `CCc1c(C)nc(SCC(=O)NC2CCCC2)[nH]c1=O`, the inhibition is 0.69%.

In the case of `O=C(Nc1cc(Cl)cc(Cl)c1)OCCN1CCCC12CCC(c1ccccc1)CC2` (stereo not given), the inhibition was -0.68%.

As for `O=C(CSc1ccccc1)Nc1cccc(S(=O)(=O)N2CCOCC2)c1`, the inhibition was 11.5% (active).

As to `CCCCN=C1N/C(=C\c2ccco2)C(=O)N1c1ccccc1`, the inhibition is -18.1%.

For `O=C(CSc1nc2ccccc2n1Cc1ccccc1)NNC(=S)Nc1ccccc1`, the inhibition was 3.11%.

Consider `N#Cc1cccc(NC(=O)c2cc(C3CCCCN3C(=O)CCc3ccccc3)on2)c1` (stereo not given), for which the inhibition was 5.27%.

For the compound `O=C(CN1CCC(NC(=O)NCc2ccccc2)CC1)Nc1ccc2c(c1)OCCO2`, the inhibition was -0.43%.

Turning to `COc1ccc(C2(c3ccc(OC)cc3)NC(=O)N(CC(=O)Nc3cc(C)on3)C2=O)cc1`, the inhibition was 0.49%.

For `O=C(CN1CCN(C2CCCCC2)CC1)Nc1ccccc1N1CCCCC1`, the inhibition is 10.2% (active).

Consider `COc1ccc(-n2ncc3c2CC(C)(C)CC3NC(=O)CCc2c(C)nn(C)c2C)cc1` (stereo not given), for which the inhibition is 2.97%.

For `O=C(CN1CCCCC1)Nc1ccccc1C(=O)NC1CC1`, the inhibition was 3.56%.

For `CN(C)S(=O)(=O)c1cccc(C(=O)OCC(=O)N2CCCC2=O)c1`, the inhibition was 1.6%.

On to `Cc1c(C(=O)c2cccc([N+](=O)[O-])c2)c2ccccn2c1CCC#N`, for which the inhibition was 11.7% (active).

As for `O=C1CC[C@@]23CCCN2C(=O)CCC[C@H]3[C@H]1Cc1ccccc1`, the inhibition was 0.07%.

As for `COc1ccc(N2CCN(CCNS(=O)(=O)c3ccc(C(C)(C)C)cc3)CC2)cc1`, the inhibition is -1.02%.

Take `C=CCOC/C=C/C#CCN(CC=C)Cc1ccc(OC)cc1OC`: the inhibition is 2.05%.

`O=C(CN1CCOCC1)Nc1c(Cl)cc(Cl)cc1Cl`: the inhibition was 0.95%.

Consider `O=S1(=O)c2c(NCc3ccco3)cccc2Oc2ccccc2CN1Cc1cn(Cc2cccc(C(F)(F)F)c2)nn1`, for which the inhibition was -41.1%.

Consider `Cc1ccc(C23CC4CC(CC(C(=O)NCC(=O)O)(C4)C2)C3)cc1`, for which the inhibition is 9.87% (active).

Consider `O=C(Nc1cccc(Cl)c1)OC1CC2CC1[C@H]1CCCCN1[C@H]2Cc1ccccc1` (stereo not given in full), for which the inhibition was -19.3%.

Turning to `O=C(N1CCOCC1)N1CC[C@H]2[C@H](CCCN2Cc2ccc(F)cc2)C1`, the inhibition was -1.67%.

In the case of `O=C(CN1CCCc2ccccc21)NCc1ccc(F)cc1`, the inhibition is -1.61%.

Consider `Cc1ccc(S(=O)(=O)Cn2nnnc2CN2CCN(Cc3ccc4c(c3)OCO4)CC2)cc1`, for which the inhibition is 10.9% (active).

With `COC(=O)C1CN(CCc2ccccc2)CCS(=O)(=O)N1Cc1cccc(Cl)c1` (stereo not given), the inhibition was 0.86%.

As to `COc1ccnc(NC(=S)N2CCN(c3ncc(C(F)(F)F)cc3Cl)CC2)c1`, the inhibition is 4.36%.

For the compound `O=C(NCc1cccnc1)c1cc(C2CCCN(C(=O)CCCc3ccccc3)C2)on1` (stereo not given), the inhibition was 3.28%.

Turning to `O=C(CSc1ncn[nH]1)Nc1ccnc2ccccc12`, the inhibition is 0.33%.

For `CN(CCc1ccccc1)C(=O)Cn1nc(-c2ccccc2)ccc1=O`, the inhibition is 1.49%.

As to `Cc1ccc(-c2nnc(SCC(=O)Nc3ccc(Oc4ccccc4)cc3)n2Cc2ccco2)cc1`, the inhibition was -3.01%.

As for `O=[N+]([O-])c1cc(C(F)(F)F)ccc1NN=C1CCCC1`, the inhibition was 11.1% (active).

Take `COc1cccc(CNC(=O)CNS(=O)(=O)c2ccc3nc(C)sc3c2)c1OC`: the inhibition is 2.68%.

With `O=C(NCc1ccccc1Cl)c1ccc2c(=O)n(CC3CCCO3)c(=S)[nH]c2c1` (stereo not given), the inhibition is 2.56%.

For the compound `CS(=O)(=O)N(Cc1ccc(Cl)cc1)c1ccc(C(=O)NCCSCc2ccco2)cc1`, the inhibition is 9.72% (active).

Take `FC(F)(F)c1cccc(NC(=S)OC2CCC23CCC(c2ccccc2)CC3)c1` (stereo not given): the inhibition was -0.1%.

`CC1(C(=O)NCc2ccccc2)CSCC(=O)N1CCCN1CCOCC1` (stereo not given): the inhibition is 10.3% (active).

As to `COc1ccc(S[C@]2(C(=O)N(C)C)CC(=O)N(c3ccc(OC)cc3)[C@@H]2c2ccc(OC)cc2)cc1`, the inhibition is 3.67%.

As to `C[C@@H]1COc2cccc(N3CCCC3)c2S(=O)(=O)N1C`, the inhibition was -3.06%.

Consider `COC(=O)[C@H](C(C)C)N(CCc1cn(Cc2ccccc2)nn1)S(=O)(=O)c1ccc(F)cc1Br`, for which the inhibition is 1.89%.

Consider `CCCCNC(=O)C[C@H]1C(=O)N(Cc2ccc(OC)cc2)C2=CCCC[C@@]21C(=O)OCC`, for which the inhibition is 4.39%.

Turning to `CC(C)Oc1ccc(CC(=O)NNC(=S)Nc2ccc(Br)cc2)cc1`, the inhibition is 9.8% (active).

As for `COC(=O)[C@@]12CCCCC=C1N(CCc1ccc(Cl)cc1)C(=O)[C@H]2CC(=O)NCc1ccc(OC)c(OC)c1`, the inhibition was 2.08%.

As for `CCCCNC(=O)C[C@H]1C[C@@]2(C(=O)OC)C(=C[C@H](COCc3ccccc3)O[C@@H]2C)N(Cc2ccc(Cl)cc2Cl)C1=O`, the inhibition is 2.69%.

Take `CC[C@]12c3[nH]c4ccc(Cl)cc4c3CCN1C(=O)[C@@H](CC(=O)NCCN1CCOCC1)C[C@@H]2C(=O)N1CCN(C(=O)C2CC2)CC1`: the inhibition was 0.47%.

Consider `CN(C)/C=C(/C(=O)c1ccc(F)cc1)S(=O)(=O)c1ccc(F)cc1`, for which the inhibition was -0.23%.

For the compound `COC(=O)Cc1ccc(NC(=S)NCc2ccco2)cc1`, the inhibition was 2.1%.

Regarding `O=C(OCC(=O)N1CCN(c2ccccc2)CC1)c1ccc([N+](=O)[O-])s1`, the inhibition is -1.31%.

Consider `COc1ccccc1C(=O)NC1CCCCN(C(C)C)C1=O` (stereo not given), for which the inhibition was 2.47%.

On to `N#Cc1c(NC(=O)C2CCCO2)sc2c1CCCCC2` (stereo not given), for which the inhibition is 12.2% (active).

For `CC(=O)OC12CCCN(C1)/C(=C/c1ccncc1)C2` (stereo not given), the inhibition was -7.4%.

Take `O=C1Nc2ccccc2OC1CC(=O)N1CCCCCCC1` (stereo not given): the inhibition was -0.62%.

Regarding `COc1ccc(NS(=O)(=O)c2ccc(C)c(C(=O)NCC(c3cccs3)N3CCOCC3)c2)cc1` (stereo not given), the inhibition is -3.99%.

Consider `Cc1ccc(S(=O)(=O)N2CCCCC2)cc1NC(=O)CCNC(=O)c1ccccc1Cl`, for which the inhibition is 6.23%.

As to `CCOC(=O)[C@]12CCCC3=C1N(CCC3)C(=O)[C@@H](CC(=O)N1CCSCC1)C2`, the inhibition is 4.63%.

As for `COc1ccc(-c2cc(-c3nnc(SCc4ccc([N+](=O)[O-])cc4)n3N)[nH]n2)cc1`, the inhibition is -0.19%.

Consider `CCOc1c(Br)cc(/C=C2\C(=O)N(CCC#N)N=C2C)cc1OC`, for which the inhibition was 24.6% (active).

With `C=CC1=C(C(=O)O)N2C(=O)[C@@H](NC(=O)/C(=N/OCC(=O)O)c3csc(N)n3)[C@H]2SC1`, the inhibition is 22.2% (active).

As for `O=c1c2ccccc2nnn1CSc1nnnn1-c1ccccc1`, the inhibition is 2.24%.

As to `CCCC1CCC2(CCCN2CCOC(=O)NCc2ccccc2)CC1` (stereo not given), the inhibition was 2.03%.

Regarding `Cc1cc(C)cc(N(CC(=O)NCCSCc2ccco2)S(C)(=O)=O)c1`, the inhibition was 2.48%.

In the case of `C=CCN1C(=O)[C@@H](CC(=O)N2CCN(C(=O)OCC)CC2)[C@]2(C(=O)OCC)CCCCC/C=C/12`, the inhibition is -1.67%.

For `COc1ccc(CN2C(=O)N3Cc4cc(OC)ccc4C3CS2(=O)=O)cc1` (stereo not given), the inhibition was 0.38%.

In the case of `CN(C)[C@H]1CCN(c2cccc3c2S(=O)(=O)N2CC[C@H](C2)O3)C1`, the inhibition was 1.23%.

For `COCCCNC(=O)C[C@H]1C[C@@]2(C(=O)OC)C(=C[C@H](C(C)(C)C)O[C@@H]2C)N(Cc2ccc(Cl)cc2Cl)C1=O`, the inhibition is 1.11%.

For the compound `Cc1ccc(-n2ncc3c2CC(C)(C)CC3NC(=O)Cc2c(C)noc2C)cc1` (stereo not given), the inhibition was 0.61%.

With `NC(=O)C1CCN(C(=O)c2ccc3c(=O)n(Cc4cccc(Br)c4)c(=S)[nH]c3c2)CC1`, the inhibition is 4.14%.

Consider `Cc1ccc(NS(=O)(=O)c2ccc(N/N=C/c3ccccc3OCC(=O)O)c([N+](=O)[O-])c2)c(C)c1`, for which the inhibition is 10.8% (active).

For `CCOC(=O)[C@@]12CCC3=C1N(CCC3)C(=O)[C@H](CC(=O)N1CCN(C(=O)c3ccco3)CC1)C2`, the inhibition is -1.32%.

On to `CNC(=O)c1ccc(NC(=O)c2cccc(C(F)(F)F)c2)cc1`, for which the inhibition is 14.4% (active).

On to `C=CCN(Cc1ccc2c(c1)OCO2)C(C#CC1CC1)C(C)(C)C` (stereo not given), for which the inhibition is -0.25%.

Take `CCOC(=O)C1CCN(C(=O)C(C)(C)NC(=O)Nc2ccc(F)c(F)c2)CC1`: the inhibition is 6.44%.

For `NC(c1csc(NC(=O)Nc2cccc(C(F)(F)F)c2)n1)C1CCCCC1` (stereo not given), the inhibition was 6.49%.

For `CCn1c2ccccc2c2cc(NC(=O)CSc3nnc(-c4ccccc4)n3-c3ccc(C)cc3)ccc21`, the inhibition was -1.61%.

Regarding `CCOC(=O)Nc1ccc(S(=O)(=O)N(C)C(C)C)cc1`, the inhibition is 0.75%.

Values taken from PubChem BioAssay AID720700 (The Scripps Research Institute Molecular Screening Center, 2013).
